Source: PubChem BioAssay (several laboratories)
A selection: hits, their analogues and other compounds. The true share with any hit is near 4.1%.
LMP1 NFkB inh: reduces LMP1-driven NF-kappaB luciferase signal; AID 504558; LMP1-induced NF-kappaB luciferase reporter cells, luminescence; inhibition, % at 12.5 µM; 0.69% of 350,000 active; in the data active = inhibition above about 41%; inconclusive = no clear call, values can overlap the other calls
Peg3 prom inh: inhibitors of Peg3 promoter. inhibition, % at 20 µM. 1.7% of 360,000 active. HeLa PEG-Prom luciferase reporter, luminescence, overnight;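 active = inhibition of at least 50% at 20 µM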
TROY signal inh: TROY signaling inhibition. Q293 LMP1-TROYcd NF-kB luciferase reporter, 4 h. inhibition, % at 10 µM. 0.98% of 360,000 active. AID 1347056;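 active = compounds whose plate-normalised and pattern-corrected inhibition of the luciferase reporter signal at the single screening dose is 50% or more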
TRPM1 prom inh: reduces MITF-dependent TRPM1 promoter luciferase signal | inhibition, % at 12.5 µM | SK-MEL-5 TRPM1 promoter luciferase, 24 h | 0.83% of 330,000 active;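 active = mean inhibition across replicates of 60% or more, whatever share of single replicates reaches that level; inconclusive = some that reach 60%, reason not given; inactive = mean inhibition across replicates below 60%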
Shn3 inh set2: inhibitors of Schnurri-3 3'UTR reporter in osteoblasts; inhibition, % at 12.5 µM; 0.52% of 360,000 active; Clone20 osteoblast Shn3 3'UTR firefly luciferase, 24 h; AID 588674;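 active = mean inhibition of at least 75% with every replicate also reaching 75%; inconclusive = mean inhibition at least 75% but some replicate below; inactive = mean inhibition below 75%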
TWEAK Fn14 block: TWEAK-Fn14 signaling inhibition; TWEAK-stimulated Fn14 reporter cells, luciferase luminescence, 8 h; inhibition, % at 10 µM; 2% of 360,000 active; AID 1159606; in the data active = inhibition above about 50%
Numbers stand for hits; – = inactive; ? = inconclusive; · = no result shown.

SMILES	LMP1 NFkB inh	Peg3 prom inh	TROY signal inh	TRPM1 prom inh	Shn3 inh set2	TWEAK Fn14 block
CCN(CC)CCNC(=O)c1ccc(NC(=O)c2cccc(S(=O)(=O)N3c4ccccc4CC3C)c2)cc1 (stereo unspecified)	–	86	–	93	–	–
CN1CCN(Cc2cc(Cl)c3cccnc3c2OC(=O)c2cccs2)CC1	–	–	–	–	–	–
Cc1ccsc1CNC12CC3CC(CC(C3)C1)C2	–	–	–	–	–	–
O=C(Nc1ccc(N2CCOCC2)cc1)c1ccc([N+](=O)[O-])o1	–	102	–	–	–	–
CCCc1cc(=O)n2[nH]cc(-c3ccc(Cl)cc3)c2n1	44	57	–	–	–	–
Cc1cc(C2=NNC(=NC3CC3)SC2)c(C)n1-c1c(C)n(C)n(-c2ccccc2)c1=O	–	–	–	–	–	–
COc1ccc(-n2c(C)cc(C(=O)Cn3nnc4ccccc4c3=O)c2C)cc1	–	–	–	–	–	–
COc1ccc(-c2cc3nc(NCc4ccc(C)cc4C)n(C)c(=O)c3s2)cc1OC	·	–	–	·	–	76
CCOC(CNCc1cc(C)c2[nH]c3ccccc3c2c1C)OCC	–	74	–	–	–	–
O=C(/C=C\c1ccccc1)NCC(=O)N/N=C/c1ccc(O)cc1O	–	–	–	67	–	–
CCOC(=O)c1c(C2CC2)csc1NC(=O)COC(=O)c1ccc[n+]([O-])c1	–	–	–	–	–	–
C[C@H](CO)N1C[C@H](C)[C@@H](CN(C)C)Oc2c(NC(=O)Cc3ccccc3)cccc2C1=O	44	–	–	–	–	–
Cc1ccc(C(=O)N/C(=C\c2ccc(-c3ccccc3[N+](=O)[O-])o2)C(=O)NCCCN(C)C)cc1	–	–	–	70	–	–
Cc1ccc(C)c(S(=O)(=O)N2CCN(C(=O)c3cc(-c4cccs4)nn3-c3ccccc3)CC2)c1	–	–	–	–	–	64
O=c1c(O)c(-c2ccc(O)c(O)c2)oc2cc(O)cc(O)c12	89.9	–	–	–	–	68.1
COc1cc(-c2nc(-c3ccc(NC(=O)c4ccc(Br)o4)cc3)no2)cc(OC)c1OC	–	–	–	–	–	59
Cc1nc2c(o1)C(=O)c1ccccc1C2=Nc1ccccc1	87	104	–	94	94	95
CCOC(=O)c1ccc(N2N=C(C)/C(=C/C=C/c3ccco3)C2=O)cc1	–	–	–	–	–	–
CCN(CC)CCCNC(=O)c1[nH]c2ccccc2c1Sc1ccc(Cl)cc1	–	65	–	–	–	–
Cc1ccc(C)c(S(=O)(=O)N2CCN(C(=O)C3CCN(c4ncnc5sc(C)c(C)c45)CC3)CC2)c1	–	–	–	–	89	–
CC1(C)CC(N=c2cc(-c3ccccc3)oc3ccc(Cl)cc23)CC(C)(C)N1	–	108	–	–	–	–
CC(C)C(c1nnnn1Cc1ccccc1)N(Cc1ccco1)Cc1cccs1 (stereo unspecified)	–	–	–	–	–	–
COc1ccc(C(=O)COC(=O)c2cc(C)no2)c(OC)c1	–	–	–	·	–	–
Fc1ccc(Oc2nccc(-c3ccc(Cl)cc3)n2)cc1	–	–	–	–	–	–
Cc1cccc(NC(=O)CN2CCN(C(=O)c3cccc(-n4cnnn4)c3)CC2)c1C	–	–	–	·	–	–
SMILES	LMP1 NFkB inh	Peg3 prom inh	TROY signal inh	TRPM1 prom inh	Shn3 inh set2	TWEAK Fn14 block
Cc1cc(Cl)c(S(=O)(=O)N2CCCCCC2)cc1OCC(=O)NC1CCCCC1	–	–	–	–	–	–
O=C(Cc1ccc(-n2c(=O)[nH]c3ccsc3c2=O)cc1)N1CCN(c2ccc(Cl)cc2)CC1	–	–	–	–	–	–
Cc1cc(C)c(S(=O)(=O)N2CCCCC2)c(C)c1N(C)S(=O)(=O)c1ccc(Cl)cc1	–	–	–	–	–	–
COc1cc(N/N=C/c2ccc(N(C)C)cc2)ncn1	–	–	–	–	–	59.6
Cc1ccc2nc(NC(=S)NC(=O)c3ccc(OC(C)C)cc3)sc2c1	–	–	–	–	–	–
Cc1nc2ccccc2n1/N=C/c1ccc([N+](=O)[O-])o1	–	–	–	–	–	–
CCOC(=O)c1ccc(NC(=O)c2cccc(S(=O)(=O)N3c4ccccc4CC3C)c2)s1 (stereo unspecified)	–	–	–	–	–	54
CN1N=C2c3ccccc3CCC2C1c1ccc(Cl)cc1 (stereo unspecified)	–	–	–	–	–	54.1
CCNC(=S)N1CCN(c2ccccn2)CC1	–	–	–	–	–	–
CC1=NN(C(N)=S)C(=O)C1N=Nc1cccc(C(=O)O)c1 (stereo unspecified)	49	–	–	–	–	–
COc1cc(NC(=O)NCc2ccco2)ccc1-c1ccc(NC(=O)NCc2ccco2)cc1OC	–	–	–	?	83	–
O=C(O)c1ccc(OS(=O)(=O)c2ccc(Cl)s2)cc1	–	–	–	–	–	–
CC1(C(=O)Nc2ccc3nc[nH]c3c2)CCN1C(=O)c1ccccc1CCc1ccccc1 (stereo unspecified)	·	–	–	·	–	–
OC(CNCCc1ccc(C(F)(F)F)cc1)COc1cccc2ccccc12 (stereo unspecified)	–	90	–	–	–	–
Cc1ccc2c(c1)Oc1ccc(NC(=O)CCl)cc1C(=O)N2	–	100	–	91	–	–
O=C(N/N=C/c1ccccn1)c1cccs1	–	–	–	–	–	–
N=c1oc2ccccc2cc1C(=O)Nc1cccc(F)c1	–	–	–	–	–	–
O=C1C=CC(=Nc2cccc3c2C(=O)c2ccccc2-3)O1	–	–	–	–	–	–
CCOc1ccccc1Nc1nc(-c2sc(NC(=O)c3cccc(Cl)c3)nc2C)cs1	–	–	–	–	–	64
CCC(=O)Nc1ccc(C(=O)OCc2ccc(Cl)c(Cl)c2)cc1	–	–	–	–	–	–
CN(C)S(=O)(=O)c1ccc(Cl)c(NC(=O)CN2CCN(Cc3ccc4c(c3)OCO4)CC2)c1	–	–	–	–	–	–
COc1cc(NC(=O)COc2cc(O)c3c(c2)OC(C)(C)CC3=O)cc(OC)c1OC	–	–	–	72	86	78
C[n+]1c(/C=C/c2ccc3c(c2)OCO3)ccc2ccccc21	–	–	81	–	–	82
O=C(CNC(=O)c1ccccc1)N/N=C/C=C/c1ccccc1	–	–	–	–	–	–
COc1ccc(/C=N/NS(=O)(=O)c2ccccc2)cc1OC(=O)c1ccc(C)cc1	–	–	–	–	–	–
CCCN1CCN(C(=O)C2CCN(S(=O)(=O)c3ccc4c(c3)NC(=O)C(C)S4)CC2)CC1 (stereo unspecified)	–	–	–	–	–	–
COC1C=CC=C(C)C(=O)NC2=CC(=O)C(N)=C(CC(C)CC(OC)C(O)C(C)C=C(C)C1OC(N)=O)C2=O (stereo unspecified)	72	64	–	65	87	70
